High-throughput results as filed in PubChem BioAssay.
VCAM1 pot = enhances TNF alpha induced VCAM1 expression in HUVEC; activation, % at 2 µM; AID 808; HUVEC TNFa-stimulated VCAM-1 immunofluorescence, high-content imaging; scaled per plate to unstimulated/TNFa-only wells; 93,000 tested, 0.19% active;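 active = activation above the screen mean plus 3 SD, with well images confirming the hit on visual review, cut at about 28% in these data, passing the limit was not always enough; inconclusive = activation above that limit but images do not confirm it; inactive = activation not above that limit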;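 note: signal is the number of cytoplasmic VCAM-1 stained grains per positive cell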
VCAM1 pot confirm = enhancers of VCAM1 induction in HUVEC – imaging, triplicate retest, confirmation | HUVEC TNFa-stimulated VCAM-1 immunofluorescence imaging | activation, % at 2 µM | shares compounds with VCAM1 pot | 230 tested, under 10 active;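 active = activation above 30% in triplicate retests at 2 µM, then confirmed by visual review of the well images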
Of the large screens only hits and unclear results are named; the others gave an inactive call (follow-up assays come after a bar, where shown). The entries come from a sample that favours hits as a whole.

CCOC(=O)c1ccccc1NC(=O)CSc1nnc(COc2ccccc2C)n1C	none
CC(C)(C)NC(=O)CN(C(=O)Cn1nnc(-c2ccccc2F)n1)c1cccc2c1CCCC2	none
CCc1ccc(NC(=O)Cn2c(=O)n(CCCC(=O)NCc3ccco3)c(=O)c3ccccc32)cc1	VCAM1 pot inconclusive | VCAM1 pot confirm inactive
CC(C)c1ccc(NC(=O)c2ccc(Br)o2)cc1	none
O=C(NCc1ccccc1)C1CCCN(C(=O)Nc2ccccc2)C1 (centres undefined)	none
COc1ccc(OCC(=O)N2CC3(C)CC2CC(C)(C)C3)cc1 (centres undefined)	none
Nc1nonc1-n1nnc(C(=O)O)c1-c1cccs1	none
CCNC(=O)/N=C1/NC(=O)C(C(C)C)O1 (centres undefined)	none
NC(=O)C1CCN(C(=O)CSc2nc3ccccc3o2)CC1	none
CSc1nc(C)cc(OCC#N)n1	none
CC(C)(C)N1CC2(c3ccccc3)CN(C(C)(C)C)CC(c3ccccc3)(C1)C2=O	none
Cc1cccn2cc(CNC(=O)C3CCCCC3)nc12	VCAM1 pot 60 | VCAM1 pot confirm inactive
CCCCCC1CC(CC(C)C(=O)Nc2nncs2)C(=O)O1 (centres undefined)	none
COc1ccc(C2C=C(c3cccs3)Nc3nc(CCCO)nn32)cc1 (centres undefined)	none
NC(=O)C1CCN(C(=O)CCSc2ccccc2)CC1	none
CCOC(=O)COc1ccc(S(=O)(=O)NCCC2=CCCCC2)cc1	VCAM1 pot 48 | VCAM1 pot confirm inactive
O=C1c2ccccc2-c2nc3ccccc3nc21	none
Cc1cc(C)n(-c2ccc(C(=O)Oc3ccc4c(c3)OCO4)cc2)n1	none
COc1ccc(CN(C)C2CCCCC2)c(C)c1C	none
CCOC(=O)CNC(=O)CNC(=O)Cn1ccc2ccccc2c1=O	none
Cc1ccc(Cc2nnc3n(-c4ccccc4)nc(C(=O)c4ccccc4)n3c2=O)cc1	none
COc1cc(OC)cc(C(=O)n2nc(C)cc2C)c1	none
CC(=O)c1cc(C#N)c(SCc2ccccc2C#N)nc1C	none
COCc1nc2ccccc2n1CCCOc1ccccc1	VCAM1 pot inconclusive | VCAM1 pot confirm inactive
C=C(C)C1CC=C(C)/C(=N/NC(=O)COc2cccc3ccccc23)C1 (centres undefined)	none
Cc1cc(C)c(S(=O)(=O)N(C2=NCCS2)S(=O)(=O)c2c(C)cc(C)cc2C)c(C)c1	none
CCOc1ccc(CCNC(=O)Cn2c(=O)oc3ccccc32)cc1OCC	none
CCn1c(SCc2nc(-c3cccs3)no2)nnc1-c1c[nH]c2ccccc12	none
O=C(COc1ccc(S(=O)(=O)N2CCCCC2)cc1)NC1CCCCC1	none
COCCNC(=O)CSc1nc2ccccc2c(=O)n1CCCC(=O)NCc1ccccc1	none
CCOC(=O)c1cc(CC)sc1NC(=O)Cc1ccccc1	VCAM1 pot 35 | VCAM1 pot confirm inactive
Cc1ccccc1S(=O)(=O)Nc1nc2ccccc2nc1NCCO	none
CC(NCc1ccc2c(c1)OCO2)C(=O)NC1CCCc2ccccc21 (centres undefined)	none
COc1ccc(Cl)cc1Nc1nc(N)nc(C(F)(F)F)n1	none
Cn1c(Sc2ccc(C(F)(F)F)cc2[N+](=O)[O-])nnc1-c1ccccc1	none
CCn1nccc1C(=O)Nc1nccs1	VCAM1 pot inconclusive | VCAM1 pot confirm inactive
CC(=O)c1ccc(NS(=O)(=O)c2ccc(CC(C)C)cc2)cc1	none
COCCn1c(C23CC4CC(CC(C4)C2)C3)n[nH]c1=S	none
CCN(CCNC(=O)C1CCCN(S(=O)(=O)CC)C1)c1ccccc1 (centres undefined)	none
Cc1nn(C(CC(=O)O)C(=O)O)c(C)c1Br (centres undefined)	none
O=C(NCc1cccs1)C1CCCN1S(=O)(=O)c1ccccc1F (centres undefined)	none
CNc1nc(NC)nc(-n2c(C(F)(F)F)nc3ccccc32)n1	none
O=C1OCC(CO)(CO)N=C1NNc1ccccc1Cl	none
CCOC(=O)c1cnn(-c2cc(C)c3ccccc3n2)c1N	none
CCOC(=O)c1c(NC(=O)OC)sc(C(=O)N(CC)CC)c1C	none
Cc1ccc(-c2nn(-c3ccccc3)cc2C2CC(c3cccs3)=NN2C(=O)CCCC(=O)O)cc1 (centres undefined)	VCAM1 pot 30 | VCAM1 pot confirm inactive
CCOC(=O)c1cc(NC(=O)c2c(C)noc2C)cc(C(=O)OCC)c1	none
Cc1cc(C(=O)OC2CCOC2=O)c2ccccc2n1 (centres undefined)	none
CCC(c1nnnn1Cc1ccc(F)cc1)N1CCN(C2CCCCC2)CC1 (centres undefined)	none
COC(=O)c1c(NC(=O)Cc2ccccc2)sc(C)c1C	none
Cc1cccc(C)c1NC(=O)C1NC(=O)CC1c1ccccc1 (centres undefined)	none
C=C(C)CSc1nc(N)c2c(C)c(C)sc2n1	none
CCOC(=O)c1cn(CC(=O)Nc2ccc3c(c2)OCCO3)nn1	none
Cc1c(NC(=O)CC2CC(C)OC2=O)c(=O)n(-c2ccccc2)n1C (centres undefined)	none
O=C(NCCCNC(=O)c1ccco1)c1ccco1	none
CC(=O)Nc1ccc(S(=O)(=O)NC(CC(=O)NC2CCCCC2C)C(C)C)cc1 (centres undefined)	VCAM1 pot 31 | VCAM1 pot confirm inactive
O=C(O)CSc1nnc(Cn2cnc3ccccc32)n1CCc1ccccc1	none
CCC(C)(C)NC(=O)C(OC(=O)c1ccco1)c1ccccc1OC (centres undefined)	none
CCOC(=O)N1CCC(NC(=O)c2ccc(CS(=O)(=O)c3ccc(OC)cc3)o2)CC1	none
O=C(CSc1ccc2nnc(-c3ccccc3)n2n1)N1CCN(c2ccccc2)CC1	none
Cc1cc(NC(=O)C2CCN(S(=O)(=O)Cc3ccccc3)CC2)ccc1-n1cnnn1	none
CCOC(=O)c1cc(-c2ccccc2)sc1NC(=S)Nc1cccc(C)n1	none
CCOc1cc(NC(=O)c2ccccn2)c(OCC)cc1NC(=O)CC(C)C	none
O=C(NC(NCCCN1CCOCC1)(C(F)(F)F)C(F)(F)F)C1CCCCC1	none
O=C(CCSc1nnc(-c2ccco2)o1)Nc1ccccc1	VCAM1 pot 44 | VCAM1 pot confirm inactive
CCC(=O)NC(c1ccc([N+](=O)[O-])cc1)c1c(O)ccc2ccccc12 (centres undefined)	none
CN1CCN(c2ccccc2NC(=O)c2ccc(OCc3ccccc3)cc2)CC1	none
COC(=O)CSCC(=O)Nc1cc2c(cc1C(C)=O)OCO2	none
CCC/C(=N/NC(=O)c1csc(C)c1C)c1ccc(Cl)s1	none
O=C(COc1ccc(Br)cc1)Nc1ccc(-c2nnc(-c3ccco3)o2)cc1	none
Fc1cccc(-c2nn[nH]n2)c1	VCAM1 pot 31 | VCAM1 pot confirm inactive
COc1ccc(N2C(=O)CC(n3c(CCCCO)nc4ccccc43)C2=O)cc1 (centres undefined)	none
CC(C)(C)c1ccc(-c2nnc(SCCC#N)n2C2CCCC2)cc1	none
CCOc1ccc(Br)cc1S(=O)(=O)Nc1ccccc1N1CCOCC1	VCAM1 pot 92 | VCAM1 pot confirm inactive
CC(C)(CO)NC(=O)CCCOc1ccc(Cl)cc1Cl	none
O=C(COC(=O)c1ccncc1)NC(=O)C1CCCCC1	none
CCOc1cc(S(=O)(=O)NC2CCCCCC2)ccc1F	none
Cc1ncoc1C(=O)Nc1ccc2c(c1)OCCO2	VCAM1 pot 81 | VCAM1 pot confirm inactive
